Structures are written as SMILES. Structures can show the parent of a compound that is named as a salt.

This experiment has as its system Saccharomyces cerevisiae BY4741 SeMeCo community. The experiment can be described thus: z-score of subpopulation abundance vs DMSO median, subpopulation auxotrophic for U; higher = larger share of this subpopulation than in DMSO controls. Particulars: 10 µM; 24 h; SM minimal medium; subpopulation (auxotrophy): U. As for the experimental part: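 Fluorescent four-plasmid SeMeCo (self-establishing metabolically cooperating S. cerevisiae BY4741 community; plasmids pH-mRuby2, pL-mWasabi, pU-eCFP, pM-TagRFP657) was grown 24 h in minimal SM medium with each Selleck FDA-approved drug at 10 µM in 384-well plates. Cells were fixed and imaged by high-content confocal microscopy. For each auxotrophic subpopulation (and the prototroph), a z-score gives the deviation from the DMSO vehicle-control population median.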
As to `CCCc1nn(C)c2c(=O)[nH]c(-c3cc(S(=O)(=O)N4CCN(C)CC4)ccc3OCC)nc12` [Sildenafil], the “z-score of subpopulation abundance” value is -0.11.

On to `CCn1cc(C(=O)O)c(=O)c2cc(F)c(N3CCN(C)CC3)cc21` [Pefloxacin Mesylate], for which the “z-score of subpopulation abundance” value was found to be 0.14.

`NC(=O)N1c2ccccc2C=Cc2ccccc21` [Carbamazepine]: the “z-score of subpopulation abundance” value is 0.01.

For the compound `C[N+]1(C)CCC(=C(c2ccccc2)c2ccccc2)CC1` [Diphemanil Methylsulfate], the “z-score of subpopulation abundance” value worked out at 0.

In the case of `CN1CC2c3ccccc3Oc3ccc(Cl)cc3C2C1` (stereo not given) [Asenapine maleate], the “z-score of subpopulation abundance” value was -0.5.

Regarding `CO/N=C(\C(=O)N[C@@H]1C(=O)N2C(C(=O)O)=C(CSC(=O)c3ccco3)CS[C@H]12)c1csc(N)n1` [Ceftiofur], the “z-score of subpopulation abundance” value was 0.57.

Regarding `COc1cc(C(C)=O)ccc1OCCCN1CCC(c2noc3cc(F)ccc23)CC1` [Iloperidone], the “z-score of subpopulation abundance” value is -0.16.

For the compound `CN1CCN2c3ncccc3Cc3ccccc3C2C1` (stereo not given) [Mirtazapine], the “z-score of subpopulation abundance” value turned out to be 0.29.

On to `CC1(C)S[C@@H]2[C@H](NC(=O)[C@H](N)c3ccccc3)C(=O)N2[C@H]1C(=O)OCOC(=O)[C@@H]1N2C(=O)C[C@H]2S(=O)(=O)C1(C)C` [Sultamicillin], for which the “z-score of subpopulation abundance” value was found to be 0.83.

As for `CC(C)(C)C(=O)C(Oc1ccc(Cl)cc1)n1ccnc1` (stereo not given) [Climbazole], the “z-score of subpopulation abundance” value is -1.3.

`COc1ccc(-c2nc3cc(C4=NNC(=O)CC4C)ccc3[nH]2)cc1` (stereo not given) [Pimobendan]: the “z-score of subpopulation abundance” value is -0.84.

As for `CCC(=O)NS(=O)(=O)c1ccc(-c2c(-c3ccccc3)noc2C)cc1` [Parecoxib], the “z-score of subpopulation abundance” value was -0.29.

For `CC1(C)S[C@@H]2[C@H](NC(=O)[C@H](N)c3ccccc3)C(=O)N2[C@H]1C(=O)O` [Ampicillin sodium], the “z-score of subpopulation abundance” value was found to be 0.29.

With `C=C[C@H]1CN2CC[C@H]1C[C@H]2[C@H](O)c1ccnc2ccc(OC)cc12` [Quinine HCl Dihydrate], the “z-score of subpopulation abundance” value amounted to 0.16.

Take `O=C(O)C[C@H](O)C[C@H](O)/C=C/c1c(C2CC2)nc2ccccc2c1-c1ccc(F)cc1` [Pitavastatin Calcium]: the “z-score of subpopulation abundance” value came to 0.68.

Take `CCCC(=O)OCOC(=O)C1=C(C)NC(C)=C(C(=O)OC)C1c1cccc(Cl)c1Cl` (stereo not given) [Clevidipine Butyrate]: the “z-score of subpopulation abundance” value is -3.89.

As for `CCOc1ccc2ccccc2c1C(=O)N[C@@H]1C(=O)N2[C@@H]1SC(C)(C)[C@@H]2C(=O)O` [Nafcillin Sodium], the “z-score of subpopulation abundance” value was -0.63.

`COc1cc(NC(C)CCCN)c2ncccc2c1` (stereo not given) [Primaquine Diphosphate]: the “z-score of subpopulation abundance” value was -1.22.

Turning to `N[C@@H](C(=O)N[C@@H]1C(=O)N2C(C(=O)O)=C(Cl)CS[C@H]12)c1ccccc1` [Cefaclor], the “z-score of subpopulation abundance” value came out at 0.82.

On to `OCc1ccccc1O[C@@H]1O[C@H](CO)[C@@H](O)[C@H](O)[C@H]1O` [Salicin], for which the “z-score of subpopulation abundance” value is -0.42.

Consider `CCCCOC(=O)c1ccc(O)cc1` [Butylparaben], for which the “z-score of subpopulation abundance” value was -0.7.

As to `CCC(C)n1ncn(-c2ccc(N3CCN(c4ccc(OCC5COC(Cn6cncn6)(c6ccc(Cl)cc6Cl)O5)cc4)CC3)cc2)c1=O` (stereo not given) [Itraconazole], the “z-score of subpopulation abundance” value was -0.83.

Consider `C[C@H]1c2cccc(O)c2C(O)=C2C(=O)[C@]3(O)C(O)=C(C(N)=O)C(=O)[C@@H](N(C)C)[C@@H]3[C@@H](O)[C@@H]21` [Doxycycline], for which the “z-score of subpopulation abundance” value was -0.63.

`Cc1cc(NS(=O)(=O)c2ccc(N)cc2)no1` [Sulfamethoxazole]: the “z-score of subpopulation abundance” value is -0.2.

For the compound `OC1(c2ccc(Cl)c(C(F)(F)F)c2)CCN(CCCC(c2ccc(F)cc2)c2ccc(F)cc2)CC1` [Penfluridol], the “z-score of subpopulation abundance” value is -0.01.

As for `C[C@]12CC[C@@H]3c4ccc(O)cc4CC[C@H]3[C@@H]1C[C@@H](O)[C@@H]2O` [Estriol], the “z-score of subpopulation abundance” value was -0.19.

With `OCCN(CCO)c1nc(N2CCCCC2)c2nc(N(CCO)CCO)nc(N3CCCCC3)c2n1` [Dipyridamole], the “z-score of subpopulation abundance” value is -6.98.

On to `O=C(O)c1cc(/N=N/c2ccc(O)c(C(=O)O)c2)ccc1O` [Olsalazine Sodium], for which the “z-score of subpopulation abundance” value is -0.08.

Turning to `C[C@@H](O)[C@H]1C(=O)N2C(C(=O)O)=C(SCCNC=N)C[C@H]12` [Imipenem], the “z-score of subpopulation abundance” value came to 0.59.

For `COc1cc([C@@H]2c3cc4c(cc3[C@@H](O[C@@H]3O[C@@H]5CO[C@@H](c6cccs6)O[C@H]5[C@H](O)[C@H]3O)[C@H]3COC(=O)[C@H]23)OCO4)cc(OC)c1O` [Teniposide], the “z-score of subpopulation abundance” value is 0.19.

As to `C=C[C@H]1CN2CC[C@H]1C[C@@H]2[C@@H](O)c1ccnc2ccc(OC)cc12` [Quinidine sulfate], the “z-score of subpopulation abundance” value was -1.29.

As to `COCCCN1CCC(NC(=O)c2cc(Cl)c(N)c3c2OCC3)CC1` [Prucalopride], the “z-score of subpopulation abundance” value turned out to be 0.73.

`CC1(C)[C@H](C(=O)O)N2C(=O)C[C@H]2S1(=O)=O` [Sulbactam sodium]: the “z-score of subpopulation abundance” value was determined as 1.59.

As to `C[C@H]1[C@H](NC(=O)/C(=N\OC(C)(C)C(=O)O)c2csc(N)n2)C(=O)N1S(=O)(=O)O` [Aztreonam], the “z-score of subpopulation abundance” value is -0.07.

On to `C[C@H]1COc2c(N3CCN(C)CC3)c(F)cc3c(=O)c(C(=O)O)cn1c23` [Levofloxacin hydrate], for which the “z-score of subpopulation abundance” value was found to be 0.27.

Take `O=C(O)c1cn(-c2ccc(F)cc2)c2cc(N3CCNCC3)c(F)cc2c1=O` [Sarafloxacin HCl]: the “z-score of subpopulation abundance” value was 0.41.

As to `O=C(O)c1cc(-c2ccc(F)cc2F)ccc1O` [Diflunisal], the “z-score of subpopulation abundance” value is -2.37.

Take `CCC1(C)CC(=O)NC1=O` (stereo not given) [Ethosuximide]: the “z-score of subpopulation abundance” value is 0.64.

In the case of `CCCCCC(=O)O[C@]1(C(C)=O)CC[C@H]2[C@@H]3CCC4=CC(=O)CC[C@]4(C)[C@H]3CC[C@@]21C` [Hydroxyprogesterone caproate], the “z-score of subpopulation abundance” value is -0.21.

Take `COCC1=C(C(=O)OC(C)OC(=O)OC(C)C)N2C(=O)[C@@H](NC(=O)/C(=N\OC)c3csc(N)n3)[C@H]2SC1` (stereo not given in full) [Cefpodoxime proxetil]: the “z-score of subpopulation abundance” value worked out at 0.51.

The values above are taken from the supplement of paper PMC8975748.
